In patent US20090232783, “Method for Regulating Production of Hemoglobin Beta Chains” (published 2009) one finds binding signal data, which are given here for one sequence.

The assay concerns the target Nuclear ferritin-H (K562 nuclear extract, crude or heat/proteinase K enriched) (Homo sapiens, UniProt P02794 P02794:2-183). The experiment in a line: competition; 20-fold greater competitor concentration than wt needed for 50% inhibition; 1000-fold vs 50-fold excess. Conditions: protein: extract; dsDNA, one strand shown. On the procedure: Gel mobility shift assays. Gel retardation assays (i.e., gel shifts) were used to determine DNA binding of the extract proteins to the Rsa I (95 bp) fragment and synthetic oligonucleotides (Berg et al., (1989) Nucleic Acids Res 17, 8833-52; Fried & Crothers (1981) Nucleic Acids Res 9, 6505-25). Each reaction contained 0.5-2 ng of DNA, 1.0-5.0 ug of extract protein, 1.0-5.0 ug of poly dI:poly dC, 100 mM KCl, and binding buffer (Berg et al., (1989) Nucleic Acids Res 17, 8833-52). Unlabeled competitor oligonucleotides ranged from 15- to 2000-fold molar excess and were included in the reaction mixture with the probe before adding protein. Gels used for retardation assays were 4%, 5%, or 6% acrylamide and the running buffer was low ionic strength TAE (Berg et al., (1989) Nucleic Acids Res 17, 8833-52).
Definition of the binding site with competition gel shifts. To further localize the binding of ferritin, the 37 bp oligonucleotide was mutated in different places, replacing six nucleotides at a time with all A's, all C's, or all G's, with complementary nucleotide replacements in the opposing strand (FIG. 4A). A competition gel shift assay was done with the partially purified protein from heated K562 nuclear extract, in which each of the unlabeled mutant oligos as well as the native sequence was competed against the 32-P-labeled native sequence for binding.
Turning to AACTCCTAAGCAAAAAACAGAAGAGCCAAGGACAGGT, the binding signal came out at 20 fold.
